# Compounds without any hit were thinned out: in the full panel of roughly 79,000, 15% have a hit. Values without a mark were called inactive. The source made the active and inactive calls. No stated cut-off is given here; in the data, active means growth inhibition above about 70%; inactive means the rest.
# Assays:
# [1] = NCI Yeast Anticancer Drug Screen. Data for the rad52 strain (AID 147);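 further: 0% = growth of vehicle-treated control cultures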; settings: S. cerevisiae rad52 mutant growth inhibition, hits give high values
# In short: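 Compounds are applied to a genetically defined yeast strain lacking normal DNA damage repair, and inhibition of growth is expressed relative to cultures given vehicle only.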
# [2] = NCI Yeast Anticancer Drug Screen. Data for the wt1 strain (AID 149);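 further: 0% = growth of vehicle-treated wt1 cultures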; settings: S. cerevisiae wt1 strain (SPY 50644) growth inhibition, hits give high values
# In short: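 Yeast wt1 strain exposed to compounds; growth inhibition measured relative to vehicle-treated controls.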
# [3] = NCI Yeast Anticancer Drug Screen. Data for the rad50EPP+ strain (AID 151);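 further: 0% = growth of vehicle-treated control cultures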; settings: S. cerevisiae rad50 mutant strain, hits give high values
# In short: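 Compounds were applied to the rad50EPP+ yeast strain, which bears a defined DNA repair alteration, and growth inhibition was determined relative to vehicle-treated cultures.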
# [4] = NCI Yeast Anticancer Drug Screen. Data for the mgt1 strain (AID 153); settings: S. cerevisiae mgt1 mutant growth inhibition, hits give high values
# In short: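 Strain: mgt1 yeast, one of a set carrying defined DNA damage repair or cell cycle control alterations. Compound-treated growth compared with vehicle.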
# [5] = NCI Yeast Anticancer Drug Screen. Data for the mec2-1 strain (AID 157); settings: S. cerevisiae mec2-1 strain, hits give high values
# In short: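 Strain: mec2-1 (DNA repair/cell cycle alteration). Compound exposure, then growth measured; inhibition expressed relative to vehicle.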
# [6] = NCI Yeast Anticancer Drug Screen. Data for the rad14 strain (AID 159);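 further: 0% = growth of vehicle-treated control cultures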; settings: S. cerevisiae rad14 strain growth inhibition, hits give high values
# In short: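 Yeast cells carrying a defined DNA-repair defect were exposed to compounds, and growth inhibition was calculated relative to vehicle-treated control cultures.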
# [7] = NCI Yeast Anticancer Drug Screen. Data for the sgs1 mgt1 strain (AID 161);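 further: 0% = growth of cultures given vehicle only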; settings: S. cerevisiae sgs1 mgt1 strain, hits give high values
# In short: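 Test agents were incubated with a DNA-repair-mutant yeast strain. Growth was then read and compared against vehicle-treated controls.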
# [8] = NCI Yeast Anticancer Drug Screen. Data for the CLN2oe strain (AID 163);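 further: 0% = growth of vehicle-only control cultures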; settings: S. cerevisiae CLN2oe strain, hits give high values
# In short: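 Growth of a genetically modified yeast strain is measured after compound exposure and compared with cultures given vehicle alone.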
# [9] = NCI Yeast Anticancer Drug Screen. Data for the cln2 rad14 strain (AID 165);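 further: 0% = growth equal to vehicle treated cultures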; settings: S. cerevisiae cln2 rad14 strain, hits give high values
# In short: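 Compounds are applied to the cln2 rad14 yeast strain, and growth is then compared with that of vehicle-treated cultures to give inhibition.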
# [10] = NCI Yeast Anticancer Drug Screen. Data for the bub3 strain (AID 167); settings: S. cerevisiae bub3 mutant strain, hits give high values
# In short: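 Compounds were applied to a genetically altered yeast strain carrying a cell-cycle control defect. Growth inhibition was scored against vehicle-treated controls.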
# [11] = NCI Yeast Anticancer Drug Screen. Data for the wt2 strain (AID 169);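 further: 0% = growth of vehicle-treated yeast cultures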; settings: S. cerevisiae wt2 strain growth inhibition, hits give high values
# In short: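 This strain belongs to a panel of yeast strains with defined genetic alterations in DNA damage repair or cell cycle control. Compounds are applied, and growth inhibition is measured against vehicle-treated cultures.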
# [12] = NCI Yeast Anticancer Drug Screen. Data for the mlh1 strain (AID 171);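 further: 0% = growth of vehicle-treated control cultures of the same strain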; settings: S. cerevisiae mlh1 strain growth inhibition, hits give high values
# In short: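 Growth of the mutant yeast strain after compound exposure, expressed as inhibition relative to vehicle-only controls.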
# [13] = NCI Yeast Anticancer Drug Screen. Data for the mlh1 rad18 strain (AID 175); settings: S. cerevisiae mlh1 rad18 strain growth inhibition, hits give high values
# In short: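 Read-out is yeast growth inhibition, calculated against vehicle-only controls. The compound was applied to a strain engineered with DNA damage repair alterations.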
# [14] = NCI Yeast Anticancer Drug Screen. Data for the rad18 strain (AID 177); settings: S. cerevisiae rad18 mutant growth inhibition, hits give high values
# In short: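 Growth of the mutant yeast strain after compound exposure, normalised to vehicle-only cultures.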
# [15] = at 5.0 µM (retest, dose inferred, filed as 0.5)
# [16] = at 50.0 µM (retest, dose inferred, filed as 5.0)
compound,measurement,setting,value
CCOC1=C/C(=N\Nc2ccc([N+](=O)[O-])cc2)CCC1,growth inhibition,[1]; at 1.2 µM,0%
same,growth inhibition,[1]; at 3.7 µM,8%
same,growth inhibition,[1]; at 11.0 µM,29%
same,growth inhibition,[1]; at 33.0 µM,69%
same,growth inhibition,[1]; at 100.0 µM,26%
same,growth inhibition,[2]; at 1.2 µM,0%
same,growth inhibition,[2]; at 3.7 µM,7%
same,growth inhibition,[2]; at 11.0 µM,9%
same,growth inhibition,[2]; at 33.0 µM,24%
same,growth inhibition,[2]; at 100.0 µM,18%
same,growth inhibition,[3]; at 1.2 µM,3%
same,growth inhibition,[3]; at 3.7 µM,20%
same,growth inhibition,[3]; at 11.0 µM,70% (active)
same,growth inhibition,[3]; at 33.0 µM,87% (active)
same,growth inhibition,[3]; at 100.0 µM,58%
same,growth inhibition,[4]; at 1.2 µM,3%
same,growth inhibition,[4]; at 3.7 µM,9%
same,growth inhibition,[4]; at 11.0 µM,18%
same,growth inhibition,[4]; at 33.0 µM,22%
same,growth inhibition,[4]; at 100.0 µM,10%
same,growth inhibition,[5]; at 1.2 µM,0%
same,growth inhibition,[5]; at 3.7 µM,5%
same,growth inhibition,[5]; [15],1%
same,growth inhibition,[5]; at 11.0 µM,19%
same,growth inhibition,[5]; at 33.0 µM,31%
same,growth inhibition,[5]; [16],67%
same,growth inhibition,[5]; at 50.0 µM,37.9%
same,growth inhibition,[5]; at 100.0 µM,11%
same,growth inhibition,[6]; at 1.2 µM,2%
same,growth inhibition,[6]; at 3.7 µM,9%
same,growth inhibition,[6]; at 11.0 µM,27%
same,growth inhibition,[6]; at 33.0 µM,73% (active)
same,growth inhibition,[6]; at 100.0 µM,33%
same,growth inhibition,[7]; [15],10%
same,growth inhibition,[7]; [16],21%
same,growth inhibition,[7]; at 50.0 µM,48.6%
same,growth inhibition,[8]; at 1.2 µM,-1%
same,growth inhibition,[8]; at 3.7 µM,-6%
same,growth inhibition,[8]; at 11.0 µM,21%
same,growth inhibition,[8]; at 33.0 µM,15%
same,growth inhibition,[8]; at 100.0 µM,-5%
same,growth inhibition,[9]; [15],5%
same,growth inhibition,[9]; [16],10%
same,growth inhibition,[9]; at 50.0 µM,29.5%
same,growth inhibition,[10]; at 1.2 µM,-3%
same,growth inhibition,[10]; at 3.7 µM,4%
same,growth inhibition,[10]; [15],-1%
same,growth inhibition,[10]; at 11.0 µM,11%
same,growth inhibition,[10]; at 33.0 µM,15%
same,growth inhibition,[10]; [16],33%
same,growth inhibition,[10]; at 50.0 µM,95% (active)
same,growth inhibition,[10]; at 100.0 µM,18%
same,growth inhibition,[11]; at 1.2 µM,-1%
same,growth inhibition,[11]; at 3.7 µM,3%
same,growth inhibition,[11]; at 11.0 µM,7%
same,growth inhibition,[11]; at 33.0 µM,24%
same,growth inhibition,[11]; at 100.0 µM,11%
same,growth inhibition,[12]; at 1.2 µM,0%
same,growth inhibition,[12]; at 3.7 µM,5%
same,growth inhibition,[12]; at 11.0 µM,11%
same,growth inhibition,[12]; at 33.0 µM,17%
same,growth inhibition,[12]; at 100.0 µM,7%
same,growth inhibition,[13]; [15],21%
same,growth inhibition,[13]; [16],87% (active)
same,growth inhibition,[13]; at 50.0 µM,41.7%
same,growth inhibition,[14]; at 1.2 µM,4%
same,growth inhibition,[14]; at 3.7 µM,8%
same,growth inhibition,[14]; at 11.0 µM,30%
same,growth inhibition,[14]; at 33.0 µM,62%
same,growth inhibition,[14]; at 100.0 µM,55%

# — PubChem BioAssay (NCI)
